# Assay results as given in PubChem BioAssay (NCI).
# The panel holds about 83,000 compounds, 20% with a hit somewhere; the sample as a whole holds those more often.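 Plates (96-well) were seeded with cells, treated with compound at one concentration, and incubated for 48 hours before percent growth was determined.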 Unmarked numbers belong to inactive results. The source made the active and inactive calls. How the source made its calls: active means growth percent below 10; inactive means the rest.
# Key:
# Assay in all cases: NCI-60 one-dose screen, 48 h (100 = growth as untreated, 0 = no growth, -100 = all killed)
# Conditions in all cases: 10 µM unless noted
# [1] = tested on: EKVX NSCLC
# [2] = tested on: SN12C renal
# [3] = tested on: UO-31 renal
# [4] = tested on: TK-10 renal
# [5] = tested on: ACHN renal
# [6] = tested on: CAKI-1 renal
# [7] = tested on: A498 renal
# [8] = tested on: CCRF-CEM leukemia
# [9] = tested on: MOLT-4 leukemia
Structure (SMILES),growth [1],growth [2],growth [3],growth [4],growth [5],growth [6],growth [7],growth [8],growth [9]
C=CC(=O)N1CCC[C@H](n2c(=O)n(-c3ccc(Oc4ccccc4)cc3)c3c(N)ncnc32)C1,57.4%,71%,50.5%,27.6%,41.2%,69.1%,81.2%,82.3%,68.5%
COC(=O)CNC(=O)[C@@H](OC)[C@@H]1Cc2cc3cc(OC4CC(OC5CC(O)C(O)C(C)O5)C(O)C(C)O4)c(C)c(O)c3c(O)c2C(=O)[C@H]1OC1CC(OC2CC(OC3CC(C)(O)C(O)C(C)O3)C(O)C(C)O2)C(O)C(C)O1 (some centres not stated),20.2%,13.7%,10.9%,21%,-1.39% (active),43.5%,-74.3% (active),18%,-2.56% (active)
CCN1CCN(Cc2ccc(-c3cc4c(N[C@H](C)c5ccccc5)ncnc4[nH]3)cc2)CC1,41.8%,25%,13.5%,2.14% (active),9.72% (active),21.7%,25.4%,25.4%,37.8%
CCc1cnn2c(NCc3ccc[n+]([O-])c3)cc(N3CCCC[C@H]3CCO)nc12,-11.2% (active),4.31% (active),-7.4% (active),-16% (active),2.95% (active),6.71% (active),-60.4% (active),-0.938% (active),-9.3% (active)
C[C@H](NC(=O)c1c(N)nn2cccnc12)c1cc2cccc(C#Cc3cnn(C)c3)c2c(=O)n1-c1ccccc1,33.9%,40.6%,10.6%,-9.96% (active),20.7%,21.3%,-24.3% (active),13.8%,-4.98% (active)
O=C(NC1CCNCC1)c1[nH]ncc1NC(=O)c1c(Cl)cccc1Cl,52.5%,12.7%,70.6%,25.8%,66.5%,45.4%,-25.3% (active),11.2%,5.67% (active)
O=C(Cn1ccc2ccccc21)Nc1ccc(-c2nc3ccccc3s2)cc1,107%,101%,92.4%,104%,111%,100%,99.1%,97%,94.5%
Cn1ncc(Cl)c1-c1cc(C(=O)N[C@H](CN)Cc2cccc(F)c2)sc1Cl,38.5%,29.5%,-10.1% (active),8.77% (active),18.7%,11%,-61.2% (active),6.1% (active),-14.5% (active)
